Peg3 prom inh-1: reduces Peg3 promoter-driven luciferase expression in HeLa | inhibition, % at 20 µM | HeLa PEG-Prom luciferase reporter, luminescence, overnight | hit rate 1.7% among 360,000;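 active = inhibition of at least 50% at 20 µM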
TWEAK Fn14 block: TWEAK-Fn14 signaling inhibition; inhibition, % at 10 µM; hit rate 2% among 360,000; AID 1159606; TWEAK-stimulated Fn14 reporter cells, luciferase luminescence, 8 h; in the data active = inhibition above about 50%
TROY signal inh: blocks TROY-dependent signaling in reporter cells | inhibition, % at 10 µM | hit rate 0.98% among 360,000 | Q293 LMP1-TROYcd NF-kB luciferase reporter, 4 h;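 active = compounds whose plate-normalised and pattern-corrected inhibition of the luciferase reporter signal at the single screening dose is 50% or more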
HIF-2a block: blocks HIF-2a reporter activity; 786-0 RCC cells HIF-2a reporter, luciferase luminescence, overnight; inhibition, % at 18.8 µM; hit rate 0.72% among 360,000; AID 624352;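 active = inhibition of the luminescence signal of 40% or more relative to plate controls, in a single-dose primary screen at 18.75 µM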
KKLEB tox: counter-screen for CF NF-kB inhibitors: cytotoxicity | KKLEB CF airway cells viability, ATPlite luminescence, overnight; stronger effect = lower value; cells stimulated with P. aeruginosa culture filtrate | activity change (cytotoxicity), % at 5 µM | hit rate 0.36% among 360,000;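 active = corrected activity change at or below -50% at 5 µM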
CF NFkB inh: blocks PAF-induced NF-kB reporter in cystic fibrosis cells. AID 588850. inhibition, % at 5 µM. KKLEB NF-kB-GFP reporter, GFP fluorescence overnight. hit rate 0.86% among 360,000;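 active = at least 50% inhibition at 5 µM, scaled per plate between neutral and stimulator controls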;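 note: PAF is a Pseudomonas aeruginosa culture filtrate used as stimulus; plate controls were PAF-stimulated DMSO wells for no effect and unstimulated DMSO wells for full effect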
Peg3 prom inh-2: Peg3 promoter inhibition confirmation; shares compounds with Peg3 prom inh-1; inhibition, % at 20 µM; HeLa PEG-Prom luciferase reporter, luminescence, overnight; hit rate 84% among 1,300; AID 602417;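 active = at 20 µM dose, 40% or more inhibition averaged across four replicates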
CF NFkB conf: confirmation of cystic fibrosis induced NF-kB inhibitors; KKLEB CF airway cells, PAF-induced NF-kB-GFP fluorescence, overnight; shares compounds with CF NFkB inh; inhibition, % at 5 µM; hit rate 64% among 1,300; AID 602472; in the data active = inhibition above about 40%;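 note: stimulus PAF is a Pseudomonas aeruginosa filtrate and not platelet activating factor; plate controls were DMSO wells with stimulus for no effect and unstimulated DMSO wells for full effect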
Mdm2-MdmX confirm: Mdm2/MdmX (human) interaction inhibition, confirmed; SaOS-2 split-luciferase Mdm2/MdmX complementation, luminescence; hit rate 99% among 740; AID 504601; inhibition, % at 8 µM; shares compounds with HIF-2a block;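 active = mean inhibition of the luminescence signal across two replicates at or above 26 percent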
HIF-2a inh conf: HIF-2a inhibition, single concentration confirmation; hit rate 56% among 1,800; 786-0 RCC cells, HIF-2a luciferase reporter luminescence, overnight; inhibition, % at 18.8 µM; shares compounds with HIF-2a block;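 active = mean inhibition across four replicates of at least 40 percent at the single tested concentration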
HIF-1a cs: HIF-1a inhibition counter-screen for HIF-2a hits. shares compounds with HIF-2a block. inhibition, % at 18.8 µM. hit rate 72% among 1,800. MiaPaCa-2 HIF-1a luciferase reporter, desferoxamine, overnight;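 active = mean inhibition of the reporter signal across four replicates at the single tested dose of 50% or more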
An asterisk follows results filed as active; nt = no result shown. Only some compounds are listed: those with a hit (about 4% of all), similar ones and a draw of the others.

SMILES	Peg3 prom inh-1	TWEAK Fn14 block	TROY signal inh	HIF-2a block	KKLEB tox	CF NFkB inh	Peg3 prom inh-2	HIF-2a inh conf	HIF-1a cs	others
COC(=O)C1C=CC(OC2OC(COC(C)=O)C(OC(C)=O)C(OC(C)=O)C2OC(C)=O)n2c(=O)n(-c3ccccc3)c(=O)n21 (centres undefined)	107*	55*	-8	85*	-7	80*	101*	93*	106*	CF NFkB conf=64*
Cc1cc(C)c(C(=O)COc2cccnc2[N+](=O)[O-])cc1C	31	10	22	-8	-2	19	nt	nt	nt
CC(C)(C)c1ccc(C(=O)N/C(N)=N/c2nc3ccccc3o2)cc1	-1	24	9	-13	-2	1	nt	nt	nt
O=C(NCCc1ccccc1F)c1ccc2c(c1)OCCO2	106*	108*	86*	91*	-26	2	93*	96*	101*	Mdm2-MdmX confirm=96*
CS(=O)(=O)c1ccc(-c2cn3cc(C(=O)O)ccc3n2)cc1	65*	15	-16	48*	-7	-13	44*	46*	-20
Cc1cccc(C)c1NC(=O)C1(C)CSCC(=O)N1Cc1ccco1 (centres undefined)	nt	nt	nt	16	nt	nt	nt	nt	nt
Nc1cc2c3c(cccc3c1)C(=O)N(CCN1CCCC1)C2=O	107*	-18	-12	54*	-2	-113	95*	19	102*
CC1CC(C)C(=O)C(C(CC2CC(=O)NC(=O)C2)OC(=O)CC(=O)c2ccccc2)C1 (centres undefined)	81*	51*	40	27	-14	66*	83*	nt	nt
COc1ccc(N2CCN(C(=O)c3ccc(CNS(=O)(=O)c4ccc(C)cc4)cc3)CC2)cc1	-4	28	7	-15	-12	9	nt	nt	nt
O=[N+]([O-])c1ccc(S(=O)(=O)c2ccccc2)nc1	97*	54*	58*	75*	-88*	108*	97*	65*	79*	Mdm2-MdmX confirm=103*
COc1cccc(CN(C)C(=O)C(CCSC)NS(=O)(=O)c2ccc3c(c2)OCCO3)c1OC (centres undefined)	56*	-4	17	7	15	74*	62*	nt	nt	CF NFkB conf=79*
Cc1cccc(C(=O)N2CCC(c3nc(-c4ccc(S(=O)(=O)N5CCOCC5)cc4)no3)CC2)c1	34	2	12	6	-5	5	nt	nt	nt
COC(=O)c1ccc(Cn2c(C)c(C(=O)Nc3cccc(Oc4ccccc4)c3)sc2=O)o1	20	-18	20	-5	10	-12	nt	nt	nt
O=c1oc2ccccc2cc1-c1cn2ccccc2n1	79*	97*	71*	66*	-78*	27	65*	nt	nt
CN(C(=O)OC(C)(C)C)c1ccc(-c2nc3ccccc3s2)cc1	90*	103*	89*	88*	-81*	28	92*	95*	99*
Nc1nnc(N)c2ccccc12	1	7	0	14	12	-18	nt	nt	nt
Cc1ccc(S(=O)(=O)N2C[C@H]3C(=O)C[C@@H](c4ccc(Cl)cc4)N(S(=O)(=O)c4ccc(C)cc4)[C@H]3C[C@H]2c2cccc3ccccc23)cc1	12	-1	1	9	-10	29	nt	nt	nt
C[n+]1c(-c2ccccc2)cc2c(=Cc3ccccc3)c3ccccc3n21	103*	74*	28	61*	-29	46	96*	93*	104*
COc1ccc(OC)c(NC(=O)C2(C)CCN2C(=O)C2(c3ccccc3)CCCC2)c1 (centres undefined)	30	-4	-9	3	-12	26	nt	nt	nt
Cc1cccc(N=C2Sc3nc4c(C)c(C)ccc4cc3CN2CCN2CCOCC2)c1	55*	7	-3	-14	-5	0	57*	nt	nt
Cc1cccc(CN2C(=O)[C@H]3Cc4c([nH]c5ccccc45)C(C)(C)N3C2=O)c1	60*	48	12	24	-1	-11	49*	nt	nt

Screens as filed in PubChem.
